Source: PubChem BioAssay (several laboratories)
ADAM10 inh: ADAM10 inhibition, QFRET primary screen | O14672 | recombinant ADAM10, EDANS/DABCYL FRET peptide cleavage, 3 h | inhibition, % at 7 µM | 370,000 compounds, 0.62% hits;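 active means inhibition above a per-campaign cutoff equal to the mean of compounds falling between control-based bounds plus 3 SD, cut at about 20% in these data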;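 further: 0% = DMSO wells while the 100% control is not disclosed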
NRP1-CendR mod: NRP-1/CendR interaction modulation; FAM-RPARPAR peptide binding to NRP-1, fluorescence polarization; inhibition, % at 25 µM; 360,000 compounds, 0.85% hits;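 active means inhibition or corrected inhibition above about 18%, plus a signal ratio from 0.5 to 1.5, limit read from the data, passing the limit was not always enough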
KLK7 zymogen act: activates the human kallikrein-7 zymogen; 370,000 compounds, 0.9% hits; activation, % at 7 µM; P49862; purified proKLK7, EDANS-DABCYL substrate fluorescence; 100% is mature enzyme control, 0% vehicle;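 active means activation above the mean of all tested compounds plus 3 SD, computed per campaign excluding outliers beyond control limits, cut at about 13% in these data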
Target sequence (P49862 whole entry, looked up): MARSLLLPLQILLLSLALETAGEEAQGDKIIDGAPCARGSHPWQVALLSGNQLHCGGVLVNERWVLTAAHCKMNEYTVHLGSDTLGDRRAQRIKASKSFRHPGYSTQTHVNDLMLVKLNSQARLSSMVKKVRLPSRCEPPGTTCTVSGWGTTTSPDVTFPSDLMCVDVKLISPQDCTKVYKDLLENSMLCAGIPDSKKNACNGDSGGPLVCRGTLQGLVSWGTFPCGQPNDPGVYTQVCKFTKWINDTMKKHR
HGIII-sPLA2 inh: Inhibits HGIII-sPLA2 liposome hydrolysis, primary screen. inhibition, % at 12.2 µM. 370,000 compounds, 0.56% hits. QFRET BODIPY PC-A2 liposome hydrolysis, fluorescence. Q9NZ20. AID 743126;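 active means inhibition above mean plus 3 SD of compounds lying within the high and low control bounds, cut at about 19% in these data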;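 further: 0% = median of test compound wells and 100% = no enzyme DMSO wells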
ADAM17 inh: ADAM17 inhibition, QFRET primary screen; P78536; recombinant ADAM17, EDANS/DABCYL FRET peptide cleavage; inhibition, % at 6.95 µM; 370,000 compounds, 0.83% hits;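 active means inhibition above the mean of compounds lying between control limits plus 3 SD, set per campaign, cut at about 8.5% in these data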;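 further: 0% = DMSO-only wells as the low control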
sPLA2 confirm: human GIII-sPLA2 inhibition, confirmation | AID 743280 | 2,000 compounds, 34% hits | recombinant hGIII-sPLA2, BODIPY PC-A2 QFRET fluorescence | inhibition, % at 12.2 µM | shares compounds with HGIII-sPLA2 inh;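 active means mean inhibition across triplicates above the hit cutoff set in the earlier primary screen, cut at about 19% in these data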;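 further: 0% = enzyme with DMSO and 100% = DMSO wells lacking enzyme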
535nm interf: 535nm fluorescence interference, HGIII-sPLA2 counter-screen; shares compounds with HGIII-sPLA2 inh; BODIPY FL product fluorescence interference, QFRET; inhibition, % at 12.2 µM; 2,000 compounds, 8.5% hits;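 active means average inhibition above the solvent-only control mean plus 3 SD, cut at about 6% in these data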;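 further: 0% = DMSO with substrate plus product and 100% = DMSO with substrate alone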
The depositor's hits bear a star; i = inactive; . = not tested or not shown. A selection: hits, their analogues and other compounds. The true share with any hit is near 3.4%.

SMILES	ADAM10 inh	NRP1-CendR mod	KLK7 zymogen act	HGIII-sPLA2 inh	ADAM17 inh	sPLA2 confirm	535nm interf
O=C(O)C(C/C(=N/O)c1ccc(Br)cc1)P(=O)(c1ccccc1)c1ccccc1 (centres undefined)	-18	-10	0	21*	-7	2	-7
NC(=O)C1(Nc2ccc(-c3ccc(Cl)cc3)cc2)CCCC1	-29	-22	0	22*	-10	11	-1
CCOC(=O)c1cnn(-c2ccccc2)c1NC(=O)CN1CCCCC1	0	-2	0	21*	-9	-1	-7
Cc1ccc(F)cc1NC(=S)NCCc1ccccc1	9	-6	0	22*	5	20*	-5
Cc1cc(C)nc(SCc2cn3cc(Cl)ccc3n2)n1	-11	12	0	21*	-7	3	-9
CCCCNC(=O)c1c(N)[nH]c(C(=O)c2ccccc2)c1-c1ccccn1	-12	5	-1	19*	-3	9	-9
CCCCC(=O)Nc1ccc(C(=O)NNC(=S)NC(=O)c2ccccc2[N+](=O)[O-])cc1	13	-9	-1	23*	2	21*	-4
O=C(NNC(=S)NC1CC2C=CC1C2)c1cccnc1 (centres undefined)	12	9	0	22*	1	21*	-8
O=C(N[C@@H](Cc1cccnc1)C(=O)N1CCC[C@H]1C(=O)NC1CCCC1)c1ccc(Cl)c(Cl)c1	-3	.	-1	-2	-4	.	.
COc1cc(CNc2ccc3[nH]c(=O)[nH]c3c2)ccc1OCc1ccccc1C	-63	-22	-2	-1	-23	.	.
C=CCN1C/C(=C/c2ccccc2)N2C(=O)CC(c3ccccc3)N=C12 (centres undefined)	-4	.	.	5	3	.	.
CCc1ccc(NCc2nc3ccccc3c(=O)[nH]2)cc1	-17	4	0	-10	-7	.	.
CCOC(=O)c1sc2nc(CSc3ccccc3)nc(N3CCC(C(N)=O)CC3)c2c1C	-10	2	-3	-15	0	.	.
O=C1OCCN1C(=O)[C@H]1[C@H](c2ccc(Cl)cc2)C(c2ccccc2)=NN1c1ccccc1	-262	0	-212	-16	-69	.	.
Cc1csc(N(C(=O)Cc2ccccc2F)c2ccccc2)n1	-1	-4	0	20*	-2	-3	-12
CCCCNC(=O)C[C@H]1C[C@@]2(C(=O)OC)C(=C[C@H](C(C)(C)C)O[C@@H]2C)N(Cc2ccco2)C1=O	0	.	0	-10	1	.	.
Cc1ccc(NC(=O)CCN2CCN(CCO)CC2)cc1Br	-24	-1	0	23*	-3	-5	-3
O=Cc1nc(Nc2cc(F)cc(F)c2)nc(NC2CCCC2)n1	9	.	.	28*	3	23*	-8
C/C(=N\NC(=S)NC(C)C)c1cccc([N+](=O)[O-])c1	4	-9	0	20*	-1	22*	-5
CN(C)c1ccc(N=Nc2nccs2)cc1	5	-15	0	25*	0	45*	18*
CC(=NNC(=S)Nc1cccc(Cl)c1)c1ccccn1	-6	8	0	20*	4	38*	4
Cc1ccc(-c2nnn(CC(=O)Nc3ccc(S(=O)(=O)N4CCC(C)CC4)cc3)n2)cc1	7	-6	0	-16	6	.	.
CN1C(=O)[C@@]2(O[C@H]3C=CC=CN3C3=C2C(=O)CCC3)c2cccc(Br)c21	-19	.	0	10	0	.	.
O=C(NNC(=S)Nc1cccc(C(F)(F)F)c1)c1ccccc1Cl	7	4	1	24*	4	24*	4
CN1CCC(N[C@@H](Cc2ccccc2)C(=O)NCC(c2ccccc2)c2ccccc2)(C(=O)NC2CCCCC2)CC1	7	.	.	-16	3	.	.
SMILES	ADAM10 inh	NRP1-CendR mod	KLK7 zymogen act	HGIII-sPLA2 inh	ADAM17 inh	sPLA2 confirm	535nm interf
Brc1ccc(-c2nn3c(-c4ccccc4)nnc3s2)cc1	-8	.	0	-2	-1	.	.
Cc1cccc(-n2c(C)c(-c3ccccc3)[nH]c2=S)c1	5	-3	0	29*	0	33*	0
COC(=O)CC1CCc2cc(C)cc(C(=O)CC(C)C)c2O1 (centres undefined)	-142	.	.	0	-42	.	.
C=CCN1C(=O)[C@@H](CC(=O)NCc2ccc(OC)c(OC)c2)[C@]2(C(=O)OCC)CCCCC/C=C/12	-2	.	0	-3	-3	.	.
Cc1n[nH]c(=S)n1/N=C/c1ccccc1	-11	6	0	22*	0	21*	-6
C/C(=N\OCc1nc2ccccc2c(=O)n1/N=C/c1cc(C)cc([N+](=O)[O-])c1O)c1ccccc1	-8	6	2	22*	-4	33*	8.8*
CC(NC(=O)C(C(=O)c1cccc([N+](=O)[O-])c1)n1cc(Cl)ccc1=O)c1ccccc1 (centres undefined)	-9	0	0	25*	-11	-6	-6
O=C(c1ccc(N2CCOCC2)c([N+](=O)[O-])c1)N1CCCCC1	-6	13	0	2	-1	.	.
C[C@@H]1CN([C@@H](C)CO)C(=O)c2cccc(NC(=O)Nc3cccc4ccccc34)c2O[C@H]1CN(C)S(=O)(=O)c1ccc2c(c1)OCCO2	-24	.	.	-23	-9	.	.
Cn1cc(Cl)c(C(=O)NNC(=S)NCc2ccco2)n1	-6	-20	0	30*	-3	25*	6.3*
OC(CN1CCN(Cc2ccccc2)CC1)Cn1c2ccccc2c2ccccc21 (centres undefined)	0	4	0	-22	2	.	.
O=C(/C=C/c1cccs1)NNC(=O)c1ccccc1	0	12	-1	20*	-4	-1	-5
COc1ccccc1-n1c(-c2ccco2)n[nH]c1=S	-9	1	0	7	-6	.	.
CC(C)CNC(=O)/C=C/c1cccs1	-3	9	0	22*	2	0	-2
Cc1ccc2nc(-c3ccc4c(c3)OCCO4)cc(C(=O)O)c2c1	-20	-13	0	2	-1	.	.
O=C(CSc1nc2ccccc2[nH]1)N1CCN(C(=O)c2ccco2)CC1	1	6	0	19*	-4	1	-4
COC(=O)C1CN(Cc2ccccc2)CCS(=O)(=O)N1Cc1ccccc1 (centres undefined)	6	.	0	-2	0	.	.
Cc1nn2cc(-c3ccc(Cl)cc3)nc2s1	5	4	1	1	0	.	.
Cc1ccccc1NC(=O)Nc1ccccn1	-4	5	0	20*	4	0	-4
